Records with an inconclusive call do not appear. A call without a number means that no potency is given here. Active and inactive are the calls of the source. Unless noted, the call rests on the fitted dose curve; in most records, active means well fitted curve in the direction sought with a large enough effect in the repeat runs; inconclusive means weak or mixed curves; inactive means no such curve, though single readings can be large; an effect the other way counts as inactive or inconclusive. Non-standard residues stand in square brackets, D forms with d. Residues, ends and D or L forms follow the SMILES beside them. pGlu = O=C1CC[C@@H](C(=O)O)N1
Tests used:
[1] = qHTS assay for small molecule agonists of the p53 signaling pathway (AID 651631; calls by dose curve; further: nearly all actives have a fitted effect of over 15% in size; further: potency means the concentration at half of the fitted maximal effect)
Method in brief: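 HCT-116 cells carrying a stable p53 response element–beta-lactamase reporter were plated, rested 5 h at 37 °C, then exposed to compound in DMSO for 16 h at 37 °C; reporter activity was read as FRET substrate fluorescence after 2 h at room temperature.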

[2] = qHTS assay for small molecules that induce genotoxicity in human embryonic kidney cells expressing luciferase-tagged ATAD5 (AID 651632); further: nearly all actives have a fitted effect of over 15% in size
Method in brief: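 Increased luciferase signal from ATAD5-tagged reporter cells indicates DNA-damage-driven ATAD5 induction. HEK293T cells are treated for 16 hr at 37C before detection with Amplite.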

[3] = qHTS assay for small molecule agonists of the p53 signaling pathway - cell viability (AID 651633; calls by dose curve; further: nearly all actives have a fitted effect of over 30% in size; further: potency means the concentration at half of the fitted maximal effect)
Method in brief: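 p53RE-bla cells were treated with compound for 16 hours at 37 C. Cytotoxicity was then measured as CellTiter-Glo luminescence after 30 min at room temperature.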

[4] = qHTS assay for small molecules that induce genotoxicity in human embryonic kidney cells expressing luciferase-tagged ATAD5 - cell viability (AID 651634; calls by dose curve; further: nearly all actives have a fitted effect of over 25% in size)
Method in brief: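 Cytotoxicity counterscreen in HEK293T cells bearing an ATAD5-luciferase reporter: live-cell protease activity measured by CellTiter-Fluor fluorescence after 15.5 hr compound exposure.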

[5] = qHTS assay for small molecule disruptors of the mitochondrial membrane potential (AID 720635); further: potency means the concentration at half of the fitted maximal effect
Method in brief: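 HepG2 cells exposed to compound 1 hr at 37C, then Mito-MPS dye 30 min. Ratio read of aggregate (540/590 nm) versus monomer (490/535 nm) fluorescence.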

[6] = qHTS assay to test for compound auto fluorescence at 590 nm (red) in HepG2 cells (AID 720674)
Method in brief: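 HepG2 cells, 2,000 per well in MEM with 10% FBS, attached overnight at 37 C, then got 23 nL compound or DMSO. After 1 hr at 37 C, 5% CO2, red fluorescence was read at 540/590 nm against Rose Bengal sodium as reference.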

[7] = qHTS assay to test for compound auto fluorescence at 460 nm (blue) in HEK293 cells (AID 720678)
Method in brief: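 Blue-channel (Ex/Em 405/460 nm) intensity measured in HEK293 cultures after overnight compound exposure at 37C; signal expressed relative to triamterene. Cells plated 2,000 per well in 10% dialyzed FBS medium and allowed 4-5 hr to attach.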

[8] = qHTS assay to test for compound auto fluorescence at 590 nm (red) in HEK293 cells (AID 720679)
Method in brief: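 Red-channel autofluorescence (Ex/Em 540/590 nm; Rose Bengal sodium reference) was measured after overnight 37C, 5% CO2 exposure of attached HEK293 cells, 2,000 per well in medium with 10% dialyzed FBS.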

[9] = qHTS assay for small molecule disruptors of the mitochondrial membrane potential - cell viability (AID 720634; calls by dose curve;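 further: human HepG2 liver cancer cells; series mostly up to about 83 µM; nearly all actives have a fitted effect of over 20% in size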)
Method in brief: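 After overnight attachment at 37 C, HepG2 cells received compound or DMSO vehicle for 1 hr. Viability is then taken from ATP-driven luminescence following a 30 min room-temperature CellTiter-Glo step.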

[10] = qHTS assay to test for compound auto fluorescence at 535 nm (green) in HepG2 cells (AID 720675)

Row | Structure (SMILES) | Potency [1] | Potency [2] | Potency [3] | Potency [4] | Potency [5] | Potency [6] | Potency [7] | Potency [8] | Potency [9] | Potency [10]
1 | CC[N+](C)(C)Cc1ccccc1Br | inactive | inactive | inactive | inactive | inactive | inactive | inactive | inactive | – | –
2 | COc1cc(C)c(/C=C/C(C)=C/C=C/C(C)=C/C(=O)O)c(C)c1C | 29.8 µM (active) | inactive | – | inactive | inactive | inactive | inactive | inactive | inactive | inactive
3 | C=CCNC1=C2C[C@@H](C)C[C@H](OC)[C@H](O)[C@@H](C)/C=C(\C)[C@H](OC(N)=O)[C@@H](OC)/C=C\C=C(/C)C(=O)NC(=CC1=O)C2=O | 0.168 µM (active) | inactive | inactive | – | – | inactive | inactive | inactive | inactive | inactive
4 | CC(O)[C@@H]1NC(=O)[C@H](CCCCN)NC(=O)[C@@H](Cc2c[nH]c3ccccc23)NC(=O)[C@H](Cc2ccccc2)NC(=O)[C@@H](NC(=O)[C@H](N)Cc2ccccc2)CSSC[C@@H](C(=O)N[C@H](CO)[C@@H](C)O)NC1=O (some centres not stated) | inactive | inactive | inactive | inactive | – | inactive | inactive | inactive | – | inactive
5 | CCOC(=O)c1cc(-c2ccccc2)nc2ccc(C)cc12 | inactive | inactive | inactive | inactive | – | inactive | inactive | inactive | – | –
6 | CC(C)c1nc(N(C)S(C)(=O)=O)nc(-c2ccc(F)cc2)c1/C=C/C(O)CC(O)CC(=O)O (configuration not stated) | inactive | inactive | inactive | – | – | inactive | inactive | inactive | inactive | –
7 | CCC(C)(C)OC(=O)N[C@@H](Cc1c[nH]c2ccccc12)C(=O)N[C@@H](CCSC)C(=O)N[C@@H](CC(=O)O)C(=O)N[C@@H](Cc1ccccc1)C(N)=O | inactive | inactive | – | inactive | inactive | inactive | inactive | inactive | inactive | –
8 | C[C@@H](O)[C@H]1C(=O)N2C(C(=O)[O-])=C(SC3Cn4cnc[n+]4C3)[C@H](C)[C@H]12 (some centres not stated) | inactive | inactive | inactive | inactive | – | inactive | inactive | inactive | – | inactive
9 | COc1ccc(C(=O)Nc2ccccc2CCC2CCCCN2C)cc1 (configuration not stated) | inactive | inactive | – | inactive | inactive | inactive | inactive | inactive | inactive | inactive
10 | O=C(CO)[C@@H](O)[C@H](O)[C@@H](O)C(=O)O | inactive | inactive | inactive | inactive | – | inactive | inactive | inactive | – | inactive
11 | CCOC(=O)C1=C[C@@H](OC(CC)CC)[C@H](NC(C)=O)[C@@H](N)C1 | inactive | inactive | inactive | – | – | inactive | inactive | inactive | inactive | inactive
12 | Nc1ccn(C[C@@H](CO)OCP(=O)(O)O)c(=O)n1 | inactive | – | inactive | inactive | inactive | inactive | inactive | inactive | inactive | –
13 | C=CCOc1ccc(CC(=O)O)cc1Cl | inactive | inactive | – | inactive | – | inactive | inactive | inactive | inactive | inactive
14 | CN[C@@H]1[C@@H](O)[C@@H](O[C@@H]2[C@@H](O)[C@H](O[C@H]3O[C@H](CN)[C@@H](O)[C@H](O)[C@H]3O)[C@@H](N)C[C@H]2NC(=O)C(O)CN)OC[C@]1(C)O (some centres not stated) | inactive | – | inactive | inactive | inactive | inactive | inactive | inactive | inactive | inactive
15 | CCCCCCCCCCCCCCCCCCCCCC(=O)Nc1ccn([C@@H]2O[C@H](CO)[C@@H](O)[C@@H]2O)c(=O)n1 | 11.9 µM (active) | – | inactive | inactive | inactive | inactive | inactive | inactive | inactive | –
16 | O=C(Nc1ccc(O)cc1)c1ccccc1O | inactive | – | inactive | inactive | 5.96 µM (active) | inactive | inactive | inactive | – | inactive
17 | CCC(C)C(C(=O)OCC[N+](C)(CC)CC)c1ccccc1 (configuration not stated) | inactive | – | inactive | inactive | inactive | inactive | inactive | inactive | inactive | inactive
18 | C[Se]CCC(N)C(=O)O (configuration not stated) | inactive | inactive | – | inactive | – | inactive | inactive | inactive | inactive | inactive
19 | Cc1cc(Nc2ccccc2C(=O)O)ccc1Cl | 15 µM (active) | – | 7.5 µM (active) | inactive | 11.9 µM (active) | inactive | inactive | inactive | inactive | inactive
20 | CC(=O)OCC(=O)[C@@]12OC3(CCCC3)O[C@@H]1C[C@H]1[C@@H]3CCC4=CC(=O)C=C[C@]4(C)[C@@]3(F)[C@@H](O)C[C@@]12C | inactive | – | inactive | inactive | 29.8 µM (active) | inactive | inactive | inactive | inactive | inactive
21 | CCCCCCCCCCCCCC[n+]1ccc(C)cc1 | 23.7 µM (active) | inactive | – | – | 13.3 µM (active) | inactive | inactive | inactive | – | inactive
22 | CN1c2c(nc(N)[nH]c2=O)NCC1CNc1ccc(C(=O)NC(CCC(=O)O)C(=O)O)cc1 (configuration not stated) | inactive | inactive | – | inactive | – | inactive | inactive | inactive | inactive | inactive
23 | CC[C@H](C)[C@H](NC(=O)[C@H](Cc1ccccc1)NC(=O)[C@H](C)NC(=O)[C@H](CC(=O)O)NC(=O)[C@H](CCCCN)NC(=O)[C@H](CO)NC(=O)[C@@H]1CCCN1C(=O)[C@@H]1CCC(=O)N1)C(=O)NCC(=O)N[C@@H](CC(C)C)C(=O)N[C@@H](CCSC)C(N)=O ([pGlu]PSKDAFIGLM-NH2) | inactive | inactive | – | inactive | – | inactive | inactive | inactive | inactive | inactive
